The whole screen tested about 52,000 compounds, of which about 4,300 (8.3%) were called active. Shown is part of a subset that was picked to be rich in actives. Values without a mark were called inactive. No stated cut-off is given here; in the data, active means survival mostly below about 52% (no sharp cut-off); inactive means mostly above about 56%.
test system: DeltatarO mutant; experiment: growth inhibition of S. aureus wild type versus tarO mutant, primary screen, teichoic acid synthesis inhibitors, RN4220, OD600 (AID 463173); details: OD600, 18 h, active compounds read low, screened at 18.75 µg/mL (by protocol)

SMILES	survival
CCOc1cccc(NC(=O)C2CC(=O)N(CC)C(=Nc3ccc(F)cc3)S2)c1 (centres undefined)	17% (active)
CCN(CCCNC(=O)c1ccc(Sc2ccc(Cl)cc2)c(NC(C)=O)c1)c1cccc(C)c1	89%
COc1ccc(-c2noc(CC(=O)N(C)c3ccccc3F)n2)cc1	87%
CC(C)NC(=O)C1CCN(C(=O)N2CC(C)Oc3ccccc32)CC1 (centres undefined)	72%
Cc1ccc(CCNC(=O)c2ccc3c(c2)N(Cc2cccc(C)c2)C(=O)c2ccccc2S3(=O)=O)cc1	72%
COC(=O)C1CCN(C(c2ccccc2)c2sc3nc(-c4ccco4)nn3c2O)CC1 (centres undefined)	57%
CCc1nc(Nc2ccc(F)c(Cl)c2)c2c3c(sc2n1)CCCC3	-4% (active)
CN(C)c1cc2c(cc1NC(=O)c1ccc(F)cc1)n(C)c(=O)n2C	104%
Cc1ccccc1CN1c2ccccc2-c2nc(SCC(=O)Nc3cc(F)ccc3F)ncc2S1(=O)=O	89%
O=C(CCC(=O)N1CC2CCCN2c2ccccc21)NCc1ccc(F)cc1 (centres undefined)	0% (active)
Cc1nc2c(-c3ccccc3)c(C)[nH]n2c(=O)c1Cc1ccc(C(C)C)cc1	11% (active)
Cc1cccc(N2CCN(S(=O)(=O)c3nnc(NC(=O)c4ccc(Cl)cc4)s3)CC2)c1	54%
CCOc1ccccc1NC(=O)c1c(NC(=O)Cc2ccc(OC)cc2)sc2c1CCC2	61%
O=C(NCCc1ccccc1)c1cc2sccc2n1Cc1ccc(F)cc1	72%
COc1ccccc1NC(=O)c1c(NC(=O)c2ccccc2F)sc2c1CCC2	136%
CCOc1ccc(N(CC(=O)Nc2ccccc2CC)S(=O)(=O)c2c(C)noc2C)cc1	79%
Cc1ccc2nc(Nc3ccc(Br)cc3)nc(-c3ccccc3)c2c1	35% (active)
CCOC(=O)c1ccc(NC(=O)c2nc(SC(C)C)ncc2Cl)cc1	107%
Cc1ccc2c(c1)N(C(=O)Nc1cccc3c1CCCC3)CC(C)O2 (centres undefined)	56%
O=C1c2[nH]nc(-c3ccccc3O)c2C(c2cccc(O)c2)N1Cc1cccnc1 (centres undefined)	95%
COc1ccc2oc(-c3ccc(C)c(NC(=O)c4ccc5c(c4)OCCO5)c3)nc2c1	70%
COc1ccc(C(=O)NNc2ncnc3c2cnn3-c2ccccc2)cc1	92%
Cc1ccc(Cn2c(CNC(=O)c3ccc(Cl)c([N+](=O)[O-])c3)nc3cccnc32)cc1	88%
CCN(Cc1ccccc1)Cc1c(O)ccc2oc(C)c(C(=O)Nc3ccccc3C)c12	29% (active)

SMILES	survival
O=C(CSc1nc2ccccc2nc1Cc1ccc(Cl)cc1)Nc1ccc2c(c1)OCO2	71%
Cc1ccc(C(=O)CCCn2nnc(-c3ccncc3)n2)cc1C	100%
Cc1cc(F)ccc1NC(=O)CCS(=O)(=O)c1ccc2c(c1)CC(C)N2C(=O)C1CC1 (centres undefined)	81%
Cc1cccc(CNC(=O)CCn2ccc3cc(S(=O)(=O)N4CCCC4)ccc32)c1	87%
Nc1ccc(CN2C(=O)c3ccccc3C2=O)cc1	91%
Oc1ccc(-c2nc3ccc(Cl)cn3c2Nc2ccc3c(c2)OCO3)cc1	106%
COc1ccccc1CNC(=O)Nc1ccc2c(c1)N(C)C(=O)c1ccccc1S2	70%
CN(C)S(=O)(=O)N1CCC(n2c(C(F)(F)F)nc3cccnc32)CC1	94%
COc1ccc(-n2c(SCC(=O)N3CCC(C)CC3)nc3c([nH]c4ccccc43)c2=O)cc1	70%
Cc1nc2c(-c3ccccc3)c(C)nn2c(C)c1CCC(=O)NCc1cccc(Cl)c1	109%
CN(Cc1ccccc1)C(=O)Cn1ncc2c3ccccc3n(Cc3cccc(Cl)c3)c2c1=O	90%
COc1ccc(NC(=O)C2CCCN(C(=O)c3cnn(-c4ccc(F)cc4)c3-n3cccc3)C2)cc1 (centres undefined)	47% (active)
CCOc1ccccc1CNC(=O)c1[nH]c2ccccc2c1Sc1ccccc1	72%
Cc1ccccc1NC(=O)C(C)Sc1nnc(-c2ccccc2O)o1 (centres undefined)	69%
Cc1ccc(Cn2c(SCC(=O)C(C)(C)C)nc3ccsc3c2=O)cc1	77%
Cc1cc(C)cc(NC(c2cccc(Cl)c2)c2nnc(-c3ccccc3)o2)c1 (centres undefined)	92%
Cc1ccc(NC(=O)Cn2ccn(-c3ccccc3)c(=O)c2=O)cc1	56% (active)
CCN(CC)c1ccc2c(c1)OC(N)=C(C#N)C2c1cccc(F)c1 (centres undefined)	2% (active)
O=C(NCc1cccc(Cl)c1)c1cc2c(s1)-c1ccccc1OC2	50%
Cc1ccc(Nc2c(-c3ccc(N4CCOCC4)cc3)nc3ncccn23)c(C)c1	80%
COc1ccc(/C=C(\C#N)C(=O)NCc2ccco2)cc1C	80%
Cc1ccc(CN2C(=O)c3ccccc3Sc3ccc(C(=O)NC4CCCCC4)cc32)cc1	100%
Cc1ccc(Cl)cc1-n1nnc(-c2nc(-c3ccc4c(c3)OCO4)no2)c1C	122%
Cc1cccc(-c2nc(S(=O)(=O)c3ccc(F)cc3)c(N3CCN(c4ccccc4)CC3)o2)c1	110%

SMILES	survival
O=c1oc2ccccc2cc1-c1cn2cc(Cc3ccccc3F)sc2n1	49% (active)
O=C(Nc1cccc(F)c1)c1ccc2oc(=O)n(Cc3ccccc3)c2c1	70%
CN(c1ccc(F)cc1)S(=O)(=O)N1CCCC(C(=O)NCc2cccc(Br)c2)C1 (centres undefined)	72%
COCCCNc1oc(-c2ccc(COc3ccccc3C)o2)nc1C#N	43% (active)
Cc1ccc(Sc2c(C)nn(-c3ccccc3)c2OC(=O)C(C)(C)C)cc1	-10% (active)
O=c1[nH]c(SCc2ccc(F)cc2)nc2c1CCCC2	63% (active)
CCOc1ccc(NC(=O)NC(C)c2c(-n3cccc3)sc3c2CCN(CC)C3)cc1 (centres undefined)	96%
Cc1ccc(C(=O)N2CCn3c4c(c5cc(C)ccc53)CCCC42)cc1 (centres undefined)	-1% (active)
CCCCN(C)CC(O)Cn1cc(/C=C/C(=O)c2ccc(C)cc2)c2ccccc21 (centres undefined)	6% (active)
CCOc1cc(/C=C(\C#N)C(=O)Nc2ccc(OC)cc2)ccc1OCc1cc(=O)n2nc(CC)sc2n1	55% (active)
O=S(=O)(c1ccccc1)c1nc(-c2ccc(Cl)cc2Cl)oc1N1CCCCC1	90%
COc1cc(NC(=O)c2oc3c(c2C)-c2nn(Cc4cccc(Cl)c4)cc2CC3)cc(OC)c1	78%
Nc1nc(SCc2ccccc2)ns1	53%
CCOc1ccccc1CNC(=O)CCC(=O)N1CCSc2ccccc21	107%
Cc1cccc(OCC(=O)Nc2ccc(S(=O)(=O)Nc3onc(C)c3C)cc2)c1C	40% (active)
CC(=O)Nc1ccc(NS(=O)(=O)c2c(C(=O)N3CCCCCC3)c(C)n(C)c2C)cc1	66%
Cc1ccccc1CN1C(=O)c2ccccc2S(=O)(=O)c2ccc(C(=O)OCC3CCCO3)cc21 (centres undefined)	71%
Cc1ccccc1Nc1c(-c2ccc(N3CCOCC3)cc2)nc2ccccn12	41% (active)
CCNC(=O)c1cc2n(n1)CCCN(Cc1ccc(C)cc1)C2=O	49%
Cc1ccc(CNC(=O)CN2C(=O)CCn3nc(-c4ccccc4)cc32)cc1	72%
CC(=O)NCC(c1ccc2c(c1)OCO2)N1CCN(c2ccccc2)CC1 (centres undefined)	80%
Cn1c(C(=O)NCc2ccccc2F)cc2oc3ccccc3c21	55%
COC(=O)CN(C#N)c1nc(C)cc(C)n1	94%
O=C(Cn1cc(SCc2ccc(C(F)(F)F)cc2)c2ccccc21)N1CCCC1	55%

SMILES	survival
Cc1ccc(NC(=O)CCNS(=O)(=O)c2ccc3c(c2)CCCC(=O)N3)cc1	77%
CCOC(=O)c1c(Nc2cccc(O)c2)nnc(-c2ccccc2)c1-c1ccccc1	31% (active)
c1ccc(Nc2c(-c3c[nH]c4ccccc34)nc3ccccn23)cc1	54% (active)
COc1cc(NC(=O)CN2CCN(CC(=O)Nc3ccc(F)cc3)CC2)cc(OC)c1	70%
Cc1ccccc1OCC(=O)Nc1ccc(-c2nc3cc(Cl)cc(Cl)c3o2)cc1	62%
CCOc1cccc2sc(NC(=O)c3ccc(S(=O)(=O)N4CCCc5ccccc54)cc3)nc12	74%
CCOc1ccc(NC(=O)C(=O)NCC(c2cccnc2)N2CCc3ccccc32)cc1 (centres undefined)	44%
Cc1ccc(S(=O)(=O)c2nc(-c3cccs3)oc2N2CCC(C)CC2)cc1	8% (active)
COc1ccc2nc(SCC(O)c3cccc(Br)c3)[nH]c2c1 (centres undefined)	76%
Cc1ccc2cccc(NC(=O)c3ccc(-c4cccc(Cl)c4Cl)o3)c2n1	55%
O=C(NCCc1ccc(Cl)cc1)C(=O)NCC(c1ccco1)S(=O)(=O)c1ccc(Cl)cc1 (centres undefined)	94%
CCc1cccc(C)c1NC(=O)CN1C(=O)c2c(c3ccccc3n2C)C1c1ccc(OC)cc1 (centres undefined)	83%
O=S(=O)(c1ccc2oc(-c3cccnc3)nc2c1)c1ccc2oc(-c3cccnc3)nc2c1	64%
Cc1cccc(C)c1OCCn1c(CCNC(=O)C2CCCCC2)nc2ccccc21	57%
Cc1ccc(NC(=O)c2ccc(NC(=O)N3CCSc4ncccc43)cc2)c(C)c1	86%
CCOC(=O)C1CCC(CN(Cc2ccc(OC)cc2)S(=O)(=O)c2ccc(F)c(C(=O)Nc3cc(Cl)ccc3OC)c2)CC1 (centres undefined)	83%
Cc1ccc(CNC(=O)c2ccc(-c3nc(CS(=O)c4ccccc4)c(C)o3)cc2)cc1 (centres undefined)	88%
COc1ccc(NC(=O)CSc2nc(-c3ccc(OC)cc3)[nH]c2-c2ccc(OC)cc2)cc1	71%
CC(NC(=O)c1ccc2c(c1)N(Cc1ccc(Cl)cc1)C(=O)c1ccccc1S2=O)c1ccccc1 (centres undefined)	73%
COc1cccc(CSc2nc(-c3ccccc3OC)nc3c2Cc2c(CO)cnc(C)c2O3)c1	57%
CCOc1no[n+]([O-])c1-c1ccccc1	90%
COc1ccc(C)cc1NC(=O)NC(C)c1c(-n2cccc2)sc(C)c1C (centres undefined)	44%
